Bioassay records deposited in PubChem by National Center for Advancing Translational Sciences (NCATS).
Giardia FBPA inh: blocks Giardia fructose-bisphosphate aldolase activity | 290,000 compounds, 0.71% hits | AID 2451 | purified Giardia FBPA | Potency, µM (series often up to 59.6 µM), hits mostly inhibitors | A8B2U2; also: nearly all actives have a fitted effect of over 55% in size
Target sequence (A8B2U2 whole entry, looked up): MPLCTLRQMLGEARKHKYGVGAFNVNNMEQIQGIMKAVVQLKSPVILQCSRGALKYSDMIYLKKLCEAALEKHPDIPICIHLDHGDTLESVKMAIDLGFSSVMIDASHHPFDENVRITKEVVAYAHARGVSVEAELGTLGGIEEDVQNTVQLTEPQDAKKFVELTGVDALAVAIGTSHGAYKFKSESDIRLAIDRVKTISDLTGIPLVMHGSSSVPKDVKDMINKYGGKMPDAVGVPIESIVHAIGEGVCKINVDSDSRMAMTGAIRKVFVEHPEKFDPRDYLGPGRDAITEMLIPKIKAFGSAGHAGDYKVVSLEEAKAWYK
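Giardia FBPA (40 nM reagent) was preincubated 10 min at RT with compound (up to 57.5 uM final), then substrate plus GAPDH/TPI/NAD/arsenate coupling system with diaphorase/resazurin was added; resorufin fluorescence (525/598 nm) was read after 20 min.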
Pf growth 96h: P. falciparum growth inhibition at 96 hour, primary screen for plastid delayed-death inhibitors | P. falciparum luciferase reporter growth, 96 h | Potency, µM (series often up to 28.7 µM), hits mostly inhibitors | 320,000 compounds, 6.9% hits
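P. falciparum expressing integrated firefly luciferase, in erythrocytes at 2% hematocrit, 0.05% parasitemia, incubated with compounds 96 h at 37 C, 5% CO2. Growth inhibition read as loss of luminescence; two-generation exposure targets delayed-death apicoplast inhibitors.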
Pf growth 48h: P. falciparum growth inhibition at 48 hours (one generation) | Potency, µM (titrated, usually from 28.7 µM), actives largely listed as inhibitors | P. falciparum luciferase growth in erythrocytes, 48 h | 310,000 compounds, 5.9% hits
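First compound was added to culture medium, then infected red cells at 0.1% parasitemia and 2% hematocrit (final). After incubation at 37 C under 5% CO2, luciferase detection reagent was dispensed and light output recorded.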
CHX counter: counter-screen for Shiga toxin inhibitors: cycloheximide protein synthesis inhibition. cell reporter, cycloheximide protein synthesis inhibition counterscreen. max response, %. 300,000 compounds, 12% hits. AID 2314; in the data active = max response mostly above about 13%, no sharp cut-off; inactive = mostly below about 14%; also: read at 38.3 µM for the half of the compounds with a filed dose
NS1 inh: influenza NS1 inhibition. AID 2326. Potency, µM (doses to about 46.1 µM). 270,000 compounds, 0.4% hits; calls by dose curve; also: actives are rising curves; nearly all actives have a fitted effect of over 50% in size
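A cell-based growth assay was used: compounds that relieve NS1-induced slow growth of budding yeast raise OD600. Assay medium was yeast nitrogen base with ammonium sulphate and -URA supplement, pH 6.0, with 2% galactose.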
Shiga inhibitor: Shiga toxin inhibition; Vero cells, Shiga toxin protein synthesis inhibition reporter; inhibition, % at 38.7 µM; 290,000 compounds, 9.2% hits; AID 2315; in the data active = inhibition mostly above about 28%, no sharp cut-off; inactive = mostly below about 43%
Numbers stand for hits; - = inactive; ? = inconclusive; . = no result given; [ ] = another dose, or the depositor's remark. Most compounds without a hit are left out; they make up all but 21% or so of the library. Unless noted, calls follow the shape of the dose curve; as a rule, active = well fitted curve in the direction sought with a large enough effect; inconclusive = small, poorly fitted or top-dose-only effect, or another doubt; inactive = no such curve, though single readings can be large; an effect the other way counts as inactive or inconclusive.

SMILES | Giardia FBPA inh | Pf growth 96h | Pf growth 48h | CHX counter | NS1 inh | Shiga inhibitor
O=[N+]([O-])c1cnn(-c2nc(-c3cccs3)cc(C(F)(F)F)n2)c1 | - | ? | 10.4µM | - | . | -
COc1ccc(NC(=O)c2ccc(C(=O)Nc3ccc(OC)cc3OC)cc2)c(OC)c1 | - | ? | - | - | . | -
CCN(CC)CCN1C(=O)c2ccccc2NC1c1ccc(N(C)C)cc1 (configuration not stated) | - | . | 0.415µM | - | - | -
CC(C)CC(=O)c1c[nH]c(C(=O)NCCc2ccccn2)c1 | - | - | - | 28 | - | -
CCOc1ccc(N(CC(=O)N/N=C(\C)c2cccc(NC(C)=O)c2)S(=O)(=O)c2ccccc2)cc1 | - | - | -[0.00184 µM] | - | - | -
Cc1ccc(/C=C/C(=O)Nc2ccc([N+](=O)[O-])cc2)o1 | - | - | - | 36 | - | 75
COc1cc2c(cc1NC(=O)COC(=O)CNC(=O)c1ccccc1)oc1ccccc12 | - | - | - | 32 | - | 49
COCCCN1C2=C(C(=O)CC(C)(C)C2)C(c2ccc(O)c(OC)c2)C2=C1CC(C)(C)CC2=O | - | - | ? | - | - | -
Cn1ncc(Cl)c1C(=O)Nc1cccc(Cl)c1 | - | - | - | - | - | -
Cc1cc(SCC(=O)c2ccc(Cl)cc2)nc(=O)[nH]1 | - | - | - | 43.2 | - | 52.3
O=C(c1ccccc1)N1N=C(c2ccccc2)CC1c1ccc2nccnc2c1 (configuration not stated) | - | ? | 9.3µM | - | - | -
CC(Nc1oc(-c2ccccc2)nc1-c1ccc(C(F)(F)F)cc1)c1ccccc1 (configuration not stated) | - | . | . | . | . | .
COc1ccc(C(=O)Nc2ccc(Cl)cc2F)cc1S(=O)(=O)N1CCCC1 | . | 9.3µM | 12µM | . | . | .
CCN(C(=O)COC(=O)c1nn(-c2ccccc2)c(=O)c2ccccc12)C1CCS(=O)(=O)C1 (configuration not stated) | - | - | - | - | - | -
COc1cccc(NC(=O)C2CCC(CNS(=O)(=O)c3ccc4c(c3)CC(C)N4C(C)=O)CC2)c1 (configuration not stated) | - | ? | ? | - | - | -
CC(=O)Nc1ccc(SCC(=O)Nc2sccc2C#N)cc1 | - | - | - | 33 | . | 63
Cc1cccc(Nc2nc(-c3ccncc3)cs2)c1 | - | - | - | 41.7 | . | 142.7
COc1ccc(CCN(C)C2CCCN(S(=O)(=O)c3ccccc3F)C2)cc1OC (configuration not stated) | - | 13µM | ? | - | - | -
O=C(Nc1cccc([N+](=O)[O-])c1)c1ccccc1 | - | - | - | 18 | - | -
Cc1cccc(OCCOC(=O)c2c(-c3ccccc3)noc2C)c1 | - | - | ? | - | - | -
CC(C)Cn1c(=O)c(C(=O)NCc2ccc3c(c2)OCO3)c(O)c2ccccc21 | - | ? | ? | - | - | -
Cc1ccc(CNC(=O)CSc2nc3c(sc4ccccc43)c(=O)n2CCCN2CCCC2)cc1 | - | - | 10µM | - | . | -
Cc1ccc(CNC(=O)CN(C(=O)C2(C)CC(=O)N=C3C=CC=CN32)c2ccccc2F)cc1 (configuration not stated) | - | - | - | - | - | -
COc1ccc(-c2cc(=O)c3ccccc3s2)cc1 | - | - | . | 29.0 | - | 92.5
Cc1ccc(C(=O)NCCCNC(=O)c2ccccc2C)cn1 | - | ? | - | - | - | -
SMILES | Giardia FBPA inh | Pf growth 96h | Pf growth 48h | CHX counter | NS1 inh | Shiga inhibitor
CCOC(=O)C(Cc1ccccc1)NC(=O)CCc1c(C)nc2nc(C)nn2c1C (configuration not stated) | - | 7.38µM | - | - | - | -
CCOc1ccc(C2/C(=C(\O)c3ccc4c(c3)OCCO4)C(=O)C(=O)N2Cc2cccnc2)cc1OCC (configuration not stated) | - | ? | ? | - | - | -
COc1ccc(Nc2nc(N)nc(CSC(=S)N3CCN(C)CC3)n2)cc1 | - | ? | - | 17 | - | -
CC(CCc1ccccc1)NC(=O)CCNS(=O)(=O)c1ccccc1C(F)(F)F (configuration not stated) | . | - | ? | . | . | .
CC[C@H](C)[C@H](NC(=O)[C@H](C)NC(=O)[C@H](Cc1cnc[nH]1)NC(=O)[C@@H]1CCCN1C(=O)CNC(=O)[C@H](CC(C)C)NC(=O)[C@H](CC(C)C)NC(=O)[C@H](Cc1ccc(O)cc1)NC(=O)CNC(=O)[C@H](C)NC(=O)[C@H](CO)NC(=O)[C@H](CC(N)=O)NC(=O)[C@H](CC(C)C)NC(=O)[C@@H](NC(=O)[C@H](Cc1c[nH]c2ccccc12)NC(=O)CN)[C@@H](C)O)C(=O)N[C@@H](CC(=O)O)C(=O)N[C@@H](CC(N)=O)C(=O)N[C@@H](Cc1cnc[nH]1)C(=O)N[C@@H](CCCNC(=N)N)C(=O)N[C@@H](CO)C(=O)N[C@@H](Cc1ccccc1)C(=O)N[C@@H](CO)C(=O)N[C@@H](CC(=O)O)C(=O)N[C@@H](CCCCN)C(=O)N[C@@H](Cc1cnc[nH]1)C(=O)NCC(=O)N[C@@H](CC(C)C)C(=O)N[C@H](C(N)=O)[C@@H](C)O | - | . | . | - | . | -
Cn1c(=O)cnc2cnc(Nc3ccccc3)nc21 | - | . | . | . | . | .
CC(C)CCC[C@@H](C)[C@@H]1CC[C@@H]2[C@H]3CC[C@H]4C[C@@H](N)CC[C@@]4(C)[C@@H]3CC[C@]21C | . | . | . | . | - | .
Cc1cc(C)n(CC(=O)N2c3ccccc3Sc3ccc(C(F)(F)F)cc32)n1 | - | ? | 10µM | - | - | -
COc1ccc(OC)c(CN2CCN(C(=O)CCNC(=O)c3ccc(Br)cc3)CC2)c1 | . | - | - | . | . | .
COc1ccc2cc1Oc1ccc(cc1)CC1c3c(cc4c(c3Oc3cc5c(cc3OC)CCN(C)C5C2)OCO4)CCN1C (configuration not stated) | - | 5.4µM | 5.4µM | . | . | .
COc1cccc(Nc2ncc3nc(-c4ccccc4)c(=O)n(C[C@H]4CCCO4)c3n2)c1 | - | . | . | . | . | .
CCCN(Cc1ccc(N(C)C)cc1)CC1CC1 | ? | 2.08µM | . | - | - | -
CN(C)S(=O)(=O)c1cccc(-c2nnc(SCc3ccc4c(c3)OCCO4)o2)c1 | - | ? | 17µM | 33 | ? | -
Cc1cc(OCCn2cncn2)ccc1[N+](=O)[O-] | - | - | - | - | - | -
